Only some compounds are listed: those with a hit (about 19% of all), similar ones and a draw of the others.
TDP1 cell noCPT: qHTS for Inhibitors of human tyrosyl-DNA phosphodiesterase 1 (TDP1): qHTS in cells in absence of CPT | DT40 Tdp1-/- hTDP1 cells, no CPT, ATP luminescence, 48 h | Potency, µM (titrated, usually from 46.2 µM), inactives show at the highest dose activity change, negative = growth inhibition, usual class: inhibitors | actives 15% (n = 420,000); also: potency is read from the fitted curve at half-maximal effect; nearly all actives have a fitted effect of over 55% in size
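DT40 Tdp1-/-;hTDP1 cells, no CPT (DMSO vehicle only), 400 cells/well; compounds pin-transferred; ≥48 hr, 37 °C; CellTiter-Glo 30 min RT dark, luminescence read.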
DT40 TDP1 CPT: qHTS for Inhibitors of human tyrosyl-DNA phosphodiesterase 1 (TDP1): qHTS in cells in presence of CPT. Potency, µM (titrated, usually from 46.2 µM), inactives show at the top dose activity change, negative = growth inhibition, usual class: inhibitors. chicken DT40 Tdp1-/-;hTDP1 cells + 20 nM CPT, ATP luminescence, 48 h. actives 12% (n = 420,000). AID 686979, 2013; also: potency is read from the fitted curve at half-maximal effect; nearly all actives have a fitted effect of over 55% in size
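Cell growth measured by CellTiter-Glo luminescence after a minimum 48 h, 37 C compound exposure with 20 nM CPT in Tdp1-knockout DT40 cells stably expressing hTDP1, seeded 400/well; qHTS titration format.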
uPA surface inh: qHTS for Inhibitors of Cell Surface uPA Generation; cell surface uPA generation assay, qHTS; AID 540303, 2011; actives 0.31% (n = 330,000); Potency, µM (titrated, usually from 38.3 µM), without a hit: at the highest dose activity change, negative = inhibition, usual class: inhibitors; active = well fitted inhibition curve with a large enough effect; inconclusive = small, poorly fitted or top-dose-only effect; inactive = no such curve, though single readings can be large or run the other way; tested in mouse RAW 264.7 cells; also: potency is read from the fitted curve at half-maximal effect; nearly all actives have a fitted effect of over 55% in size
HT1080 IDH1KD tx: qHTS for induction of synthetic lethality in tumor cells producing 2HG: qHTS for the HT-1080-IDH1KD cell line | HT-1080 IDH1 knockdown viability, ATP luminescence, 48 h | Potency, µM (doses to about 46.1 µM), for the others: at the highest dose activity, negative = toxicity, most hits filed as cytotoxic | actives 2% (n = 360,000) | AID 686971, 2013;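 also: potency is read from the fitted curve at half-maximal effect; 0% = DMSO wells and -100% = cell-free medium wells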
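HT-1080-IDH1KD cells (IDH1 knocked down), 750/well in RPMI with 5% FBS, treated with compound 48 h at 37 degrees C. Viability by CellTiter-Glo luminescence, normalised to DMSO and no-cell wells; concentration-response curves classed.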
HT1080-NT tox: qHTS for induction of synthetic lethality in tumor cells producing 2HG: qHTS for the HT-1080-NT fibrosarcoma cell line | HT-1080-NT fibrosarcoma viability, CellTiter-Glo ATP luminescence, 48 h | Potency, µM (titrated, usually from 46.1 µM), for inactives: top-dose activity, negative = less viability, usual class: cytotoxic | actives 1.6% (n = 360,000);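 also: NT is the 2HG producing partner of a matched IDH1 knockdown line; potency is read from the fitted curve at half-maximal effect; 0% = DMSO-treated cells and -100% = media-only wells without cells; nearly all actives have a fitted effect of over 55% in size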
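Luminescent CellTiter-Glo readout after 48 hours of compound exposure at 37 degrees C defined viability of HT-1080-NT cells. Activity was normalized to DMSO wells and cell-free media wells; concentration-response curves were fitted and assigned curve classes.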
IL1B secr inh: qHTS for Inhibitors of Inflammasome Signaling: IL-1-beta AlphaLISA Primary Screen; THP-1 LPS/ATP IL-1B secretion, AlphaLISA, 16 h; hits give low values; AID 743279, 2014; activity change, % at 57.5 µM; actives 4.7% (n = 360,000); in the data active = activity change below about -50%; inconclusive = mostly about -30% to -49%
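Secreted IL-1B measured by AlphaLISA bead assay after 16 h compound exposure of THP-1 cells; compounds (final up to 57.5 uM) added 1 h before LPS (250 ng/mL) and ATP (1.25 mM) stimulation; lower signal means less secretion.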
Starred values were filed as active, the others as inactive; u = inconclusive; x = no result shown; [ ] = dose if it differs, or a comment. Unless noted, calls follow the shape of the dose curve; as a rule, active = well fitted curve in the direction sought with a large enough effect; inconclusive = small, poorly fitted or top-dose-only effect, or another doubt; inactive = no such curve, though single readings can be large; an effect the other way counts as inactive or inconclusive. Unless noted, % is scaled to controls: 0 for no effect and ±100 for the full control effect.

SMILES | TDP1 cell noCPT | DT40 TDP1 CPT | uPA surface inh | HT1080 IDH1KD tx | HT1080-NT tox | IL1B secr inh
OCC1(CCc2ccccc2)CCN(Cc2cccn2-c2cccnc2)CC1 | u | -4% | -1% | 0% | 2% | -2
Cc1ccc(N2C(=O)C(Cl)=C(Nc3c(C)n(C)n(-c4ccccc4)c3=O)C2=O)cc1 | 13µM* | u | -9% | u | 0% | -16
Cc1cc(Br)ccc1NC(=O)CCNS(=O)(=O)c1cccc2nonc12 | u | -26% | x | x | x | x
CC(C)c1ccc(-n2nnnc2SCc2nc(N)nc(N)n2)cc1 | u | u | x | 10% | 10% | 33
COc1ccc(-c2ccc3c(c2)S(=O)(=O)c2cccc(C(=O)NCCOc4ccccc4)c2C3=O)cc1OC | u | 18µM* | 4% | 3% | 10% | 16
CCc1nc2sc3c(c2c(=O)n1NC(=O)CCl)CCCC3 | u | 21µM* | x | u | -22% | -77*
COc1ccc(-c2nc(CN3CCC(C(=O)NCCCOC(C)C)CC3)c(C)o2)cc1OC | -15% | -2% | x | x | x | x
Cc1cc(Nc2cccc([N+](=O)[O-])c2)c2ccccc2n1 | u | u | -2% | u | -24% | 0
c1ccc(Oc2c3ccccc3nc3ccccc23)cc1 | 21µM* | u | -8% | u | u | 11
O=C(OCc1cn([C@H]2C[C@H](c3ccccc3)N(Cc3cccs3)C[C@@H]2O)nn1)c1ccccc1 | 21µM* | u | x | 3% | -1% | -18
COc1ccc(-c2nc(SC)n(C)c(=O)c2C#N)cc1OC | u | u | -3% | 1% | 1% | -76*
Cc1ccc(S(=O)(=O)OCCC2=CC(=O)CCN2Cc2ccccc2)cc1 | u | 16µM* | 6% | 1% | 1% | -28
COc1cc(OC)c(NC(=O)c2c(C)oc3nc(C)nc(N4CCOCC4)c23)cc1Cl | -15% | -4% | x | x | x | x
O=C(Cc1ccccc1)Nc1nnc(-c2ccccc2)o1 | u | u | -8% | -11% | 0% | -2
CCOc1cc(N2CCOCC2)c(OCC)cc1NS(=O)(=O)c1ccc(Cl)s1 | 2.9µM* | 4.6µM* | -11% | 4.1µM* | u | 37
COc1cc(/C=N/Nc2nc3ccccc3[nH]2)cc(Br)c1OCC(=O)N(C)C | 18µM* | u | -9% | -22% | -27% | u
CC1=Nc2ccccc2/C1=C/c1c(N)n2c(S(=O)(=O)CC(C)C)nsc2nc1=O | -3% | -1% | 1% | -15% | -18% | -2
Cc1nc(SCC(=O)OC(C)(C)C)c2c3c(sc2n1)CCCC3 | u | -24% | x | x | x | x
Cn1cc(CN2CCC(C(=O)NC(c3ccc(-c4ccccc4)cc3)c3cnccn3)CC2)c2ccccc21 (centres undefined) | 16µM* | 13µM* | x | u | 5.2µM* | 0
CCn1nnnc1SCC(=O)N1CCCCC1 | -5% | 2% | 3% | 16% | 3% | 7
O=C(CSc1nc2ccsc2c(=O)n1Cc1ccccc1Cl)NCc1ccc(F)cc1 | 21µM* | 16µM* | x | x | x | x
CC(C)CC(=O)OCc1cc(=O)n2nc(C3CCCCC3)sc2n1 | u | -7% | x | x | x | x
COc1cnc(-c2ccccn2)nc1N(C)C | 2.9µM* | u | -10% | 5.8µM* | u | -58*
CC1(C(=O)NS(=O)(=O)Cc2ccccc2C(F)(F)F)CCN1C(=O)Cc1ccccc1 (centres undefined) | -9% | -14% | x | 9% | 11% | 18
CCCCc1nc2ccccc2c(=O)n1NC(=O)c1c(O)c2ccccc2n(C)c1=O | 3.7µM* | 4.1µM* | -9% | -7% | 0% | -10
SMILES | TDP1 cell noCPT | DT40 TDP1 CPT | uPA surface inh | HT1080 IDH1KD tx | HT1080-NT tox | IL1B secr inh
CC(C)CN(CC(C)C)CC(O)COc1ccc([N+](=O)[O-])cc1 (centres undefined) | 18µM* | u | 13% | 1% | -4% | u
Cc1ccc(NC(=O)c2cc(S(=O)(=O)N3CCOCC3)cs2)cc1 | 8% | -14% | -5% | -10% | 0% | -18
CCc1nc2c(OCc3ccc(Cl)cc3)cccn2c1N(C)C(=O)c1ccco1 | 21µM* | 16µM* | x | u | u | -62*
O=[N+]([O-])c1ccc(N2CCCC2)c([N+](=O)[O-])c1 | -7% | 10% | x | -3% | -10% | u
COc1ccc2c(c1OC)C(=O)NC(C)=C(C(=O)OC(C)(C)C)C2O (centres undefined) | -1% | -3% | -25% | -2% | 10% | -63*
O=C1c2ccccc2C(=O)N1CCc1ccccn1 | -5% | u | x | 11% | 10% | 11
Cc1noc(C)c1C(=O)N1CCC2(CC1)CCN(c1ccccn1)CC2 | u | -15% | x | x | x | x
COc1ccc(/C=N/NC(=O)c2ccncc2)cc1CN1CCOCC1 | -9% | -4% | 1% | 18% | 18% | x
CC(C)Oc1ccc(CN2CCC2(C)C(=O)Nc2ccc(Cl)c(Cl)c2)cc1 (centres undefined) | u | u | x | 0% | u | 3
Nc1ccc(O)cc1C(=O)OCC(=O)c1ccc(C2CCCCC2)cc1 | 21µM* | u | -8% | u | -15% | -94*
CC(C)(C)OC(=O)[C@H](Cc1ccccc1)NC(=O)c1[nH]cnc1C(=O)Nc1ccc(Cl)cc1 | u | u | -25% | u | u | -59*
NC(=O)N/N=C/C=C/c1ccc(F)cc1 | -2% | 8% | 2% | 19% | 20% | x
CC(C)N(C(=O)COC(=O)Cn1cnc2ccccc21)c1ccccc1 | -14% | -19% | 3% | 15% | 17% | 7
O=[N+]([O-])c1c(Nc2cccc(O)c2)cc(Cl)c2nonc12 | 1.8µM* | 1.8µM* | -12% | 8.2µM* | 5.2µM* | -96*
O=C(CNC(=O)c1ccccc1F)N/N=C/c1cc(Br)ccc1OCc1ccccc1 | 23µM* | u | 11% | -7% | -3% | u

Screening data as filed in PubChem.
